From PubChem BioAssay (NCI)
This is part of a sample that, as a whole, favours compounds with a hit. Of some 83,000 tested, about 20% had one in any assay.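 Activity criterion: percent growth below 10, measured after cells in 96-well plates were exposed to a single compound concentration for 48 hours.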 A number with no mark means an inactive call. The source made the active and inactive calls.

Assays:
Assay in all cases: NCI-60 one-dose screen, 48 h (100 = growth as untreated, 0 = no growth, -100 = all killed)
Settings in all cases: 10 µM unless noted
[1] = system: HCT-15 colon
[2] = system: HT29 colon
[3] = system: SNB-75 CNS
[4] = system: SNB-19 CNS
[5] = system: U251 CNS
[6] = system: PC-3 prostate
[7] = system: SK-MEL-5 melanoma
[8] = system: UACC-62 melanoma
[9] = system: LOX IMVI melanoma
[10] = system: SK-MEL-28 melanoma
[11] = system: EKVX NSCLC
[12] = system: SN12C renal
[13] = system: UO-31 renal
[14] = system: TK-10 renal
[15] = system: ACHN renal
[16] = system: CAKI-1 renal
[17] = system: A498 renal
[18] = system: CCRF-CEM leukemia
[19] = system: MOLT-4 leukemia

SMILES | growth [1] | growth [2] | growth [3] | growth [4] | growth [5] | growth [6] | growth [7] | growth [8] | growth [9] | growth [10] | growth [11] | growth [12] | growth [13] | growth [14] | growth [15] | growth [16] | growth [17] | growth [18] | growth [19]
CS(=O)(=O)N1CCN(Cc2cc3nc(-c4cccc5[nH]ncc45)nc(N4CCOCC4)c3s2)CC1 | 19.3% | 11.4% | -25.6% (active) | 34.9% | 34% | 18.2% | 33.5% | -14.2% (active) | 15.5% | 10.6% | 19.9% | 17.2% | -14.7% (active) | 0.78% (active) | 6.84% (active) | 7.35% (active) | -47.6% (active) | 36.3% | 12.3%
CNC(=O)c1c(C)oc2cc(Oc3ncnc4cc(OC)c(OC)cc34)ccc12 | 109% | 98.4% | 58.2% | 97.5% | 58.9% | 84.9% | 121% | 104% | 96.5% | 119% | 113% | 107% | 66% | 98.9% | 104% | 82.2% | 19.5% | 86.2% | 85.6%
Cc1nc(N)sc1-c1ccnc(Nc2ccc(N3CCOCC3)cc2)n1 | 44.7% | 25.5% | -11% (active) | 29.9% | 27.9% | 38.3% | 70.8% | 41.6% | 29.6% | 61.5% | 71.7% | 49.8% | 19.7% | 39.9% | 29.7% | 20.8% | 32.6% | 23% | 13.8%
O=S1(=O)OC(c2ccc(O)c(Cl)c2)(c2ccc(O)c(Cl)c2)c2ccccc21 | 102% | 123% | 78.4% | 103% | 111% | 77.8% | 95.9% | 99.5% | 100% | 114% | 112% | 97% | 66.2% | 100% | 96.9% | 90.2% | 90.3% | 102% | 109%
COC[C@@H](C)n1c(C2CCOCC2)nc2c1C1C=C(OC)C(c3c(C)noc3C)=CC1N=C2 (stereo partly drawn) | 30.7% | 17.4% | 2.03% (active) | 46.3% | 69% | 38.2% | 38.7% | 18.5% | 19.6% | 65.4% | 56.9% | 64.9% | 13.2% | 6.38% (active) | 41.2% | 41% | 18.6% | 50.8% | 59%
COc1ccc(-c2ccc3c(N4CCOC[C@@H]4C)nc(N4CCOC[C@@H]4C)nc3n2)cc1CO | 6.93% (active) | 6.32% (active) | -44.9% (active) | 9.71% (active) | 7.15% (active) | 9.37% (active) | -26.8% (active) | -32.3% (active) | 1.2% (active) | -17.1% (active) | 7.48% (active) | 9.9% (active) | -13% (active) | -30.8% (active) | 5.54% (active) | -14.6% (active) | -35.4% (active) | 16.4% | 11.6%
COc1ccc(S(=O)(=O)N(C(C)=O)c2ccccc2/C=C/c2cc[n+]([O-])cc2)cc1 | 17.9% | 1.49% (active) | 4.75% (active) | 25.4% | 9.19% (active) | 17.9% | 7.61% (active) | 37.1% | 18% | 45.4% | 31.8% | 32.4% | 50% | 49.2% | 42.5% | 32.7% | 1.32% (active) | 16.4% | 22.5%
Cc1nn(-c2ccccc2)c2c1N=c1s/c(=C\c3cn(-c4ccccc4)nc3-c3ccc(Cl)cc3)c(=O)n1C(C)N2 (stereo not drawn) | 85.8% | 94.3% | 86.4% | 98.9% | 85.2% | 82.4% | 85% | 106% | 87.6% | 118% | 84.8% | 91.5% | 70.1% | 152% | 83.7% | 83.6% | 123% | 110% | 95.3%
CCc1cnn2c(NCc3ccc[n+]([O-])c3)cc(N3CCCC[C@H]3CCO)nc12 | 0.896% (active) | -29.3% (active) | -74.4% (active) | 6.92% (active) | -8.91% (active) | -20.5% (active) | -40.2% (active) | -70.7% (active) | 5% (active) | -34.3% (active) | -11.2% (active) | 4.31% (active) | -7.4% (active) | -16% (active) | 2.95% (active) | 6.71% (active) | -60.4% (active) | -0.938% (active) | -9.3% (active)
CCCCN1C(=O)c2cccc3c(-c4ccc5c(c4)ncn5C4CCCCC4)ccc(c23)C1=O | 106% | 84.1% | 92.3% | 106% | 98.3% | 94.3% | 107% | 92.8% | 102% | 117% | 99.8% | 105% | 82.1% | 102% | 107% | 93.7% | 118% | 113% | 94.7%
CCCCCc1ccc(C)cc1OC(=O)CCl | 110% | 100% | 90% | 105% | 101% | 88.4% | 103% | 113% | 106% | 113% | 117% | 110% | 66.9% | 105% | 105% | 91.7% | 105% | 102% | 102%
CCCCOc1nc2cc(Cl)ccc2cc1/C=C/c1cc(/C=C/c2cc3ccc(Cl)cc3nc2OCCCC)n(-c2ccccc2)n1 | 112% | 88.9% | -17.4% (active) | 69.9% | 43.2% | 86.3% | 106% | 72.7% | 86.2% | 112% | 113% | 94% | 89.9% | 91.4% | 75.6% | 78.5% | 97.9% | 98.9% | 84.8%
CCCCn1c(C)nc2cc(Nc3nc(N4CCCCC4)nc4nc[nH]c34)ccc21 | 52.9% | 59.8% | 11.4% | 73.3% | 58.5% | 25.7% | -31.7% (active) | 45.4% | 33.7% | 76% | 52.5% | 49.6% | 28.1% | 57.2% | 36.8% | 31.1% | 34.3% | 46.6% | 9.09% (active)
C[C@H]1Oc2cc(cnc2N)-c2c(nn(C)c2C#N)CN(C)C(=O)c2ccc(F)cc21 | 96.7% | 33% | 83.8% | 110% | 96.6% | 81.7% | 99.3% | 70.9% | 74.2% | 87.4% | 82.5% | 94.6% | 84.3% | 74% | 86% | 73% | 109% | 93.8% | 70.5%
C[C@@H](Nc1cc(F)cc(F)c1)c1cc(C(=O)N(C)C)cc2c(=O)cc(N3CCOCC3)oc12 | 84% | 23.9% | -8.61% (active) | 64.1% | 61.4% | 29% | 73.2% | 11.3% | 48.2% | 46.3% | 68.2% | 52.1% | 24.2% | 32.8% | 49.9% | 33.6% | -38.1% (active) | 70.3% | 25.3%
CN(C)CCn1c(=O)c2c3cc4c(cc3n(CCN(C)C)c2c2ccc(Cl)cc21)OCO4 | 43.3% | 25.1% | 70.8% | 34.3% | 44.6% | 36.2% | 52.8% | 76.9% | -88.2% (active) | 87% | 74% | 31.7% | 57.8% | 103% | 26.3% | 42.4% | 67.1% | 14.4% | 3.05% (active)
CN1C/C=C\CCOc2cccc(c2)-c2ccnc(n2)Nc2cccc(c2)C1 | -16.9% (active) | -16.8% (active) | -98.6% (active) | 0.69% (active) | -52.9% (active) | -41.9% (active) | -95.1% (active) | -62.7% (active) | -79.4% (active) | -76% (active) | -14.7% (active) | -41.5% (active) | -79.3% (active) | -53.2% (active) | -37.9% (active) | -87.9% (active) | -77.8% (active) | 3.32% (active) | -20% (active)
COc1c(OCCCN2CCOCC2)ccc2c3n(c(=NC(=O)c4cnc(N)nc4)nc12)CCN3 | 14.9% | 3.56% (active) | -19.2% (active) | 10.8% | 10.1% | 12% | -48.7% (active) | -48.9% (active) | -41.9% (active) | -7.18% (active) | 13.2% | 16.3% | -13.8% (active) | -21% (active) | 8.09% (active) | 0.422% (active) | -60.7% (active) | 17.7% | 6.38% (active)
O=C(O)C1(Cc2cccc(Nc3nccs3)n2)CCC(Oc2cccc(Cl)c2F)CC1 (stereo not drawn) | 70.7% | 62.8% | 95.5% | 75.4% | 60.8% | 71.3% | 70.3% | 61.8% | 74.6% | 88.4% | 90.9% | 73.4% | 73.5% | 63.8% | 68.4% | 66.9% | 72% | 62.6% | 67.4%
Cc1cc(O)cc(-c2c(-c3ccnc(-c4cccnc4)c3)cnn2C)c1 | 74% | 60.7% | 16.4% | 96.4% | 69.3% | 47.8% | 56.5% | 62.1% | 61.5% | 60.8% | 89.5% | 58.9% | 36.1% | 51% | 39.5% | 42.3% | 5.82% (active) | 61.7% | 54.8%
Cc1cc(-c2cc(OC(=O)c3ccccc3)ccc2Cl)cc2nnc(Nc3ccc(OCCN4CCCC4)cc3)nc12 | -66.9% (active) | 63.9% | 32.7% | 91.9% | 84.8% | -20.2% (active) | 83.1% | 75.6% | 48.4% | 89.2% | 92.3% | 66.3% | 73.9% | 89.7% | 74.2% | 86.3% | 94.3% | 3.09% (active) | 73.1%
O=C(Nc1cn[nH]c1-c1nc2ccc(CN3CCOCC3)cc2[nH]1)NC1CC1 | 50.2% | 16.3% | -42.1% (active) | 19.5% | 18.6% | 38.5% | 36.1% | 25.1% | 1.79% (active) | 39.5% | 68.5% | 17% | -22.1% (active) | 44% | 36.1% | 23.2% | -15.5% (active) | 13.9% | -5.45% (active)
